# Laboratory results reported in the supplement of paper PMC4894684.
# Structures can show the parent of a compound that is named as a salt. ± gives the standard deviation of the averaged measurements.
# System: Toxoplasma gondii RH (in HFF)
# Assay: parasite growth relative to the screen mean (all compounds = 100%); higher = less inhibition of parasite growth
# Conditions: 5 µM; 72 h; oxygen 21 %
# Method in brief: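 Library compounds, held as 10 mM DMSO stocks, were pinned to 5 µM final onto confluent human foreskin fibroblasts in 96-well plates. The cells were infected within 2 h with RH β-Gal–GFP Toxoplasma (MOI 1:5), grown 72 h at 21% O2, and assayed for parasite number by CPRG β-Gal using in-plate standard curves. Growth is reported relative to the screen mean, in which all compounds = 100%, averaged over two screens, and CellTiter-Blue checked uninfected host-cell viability.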
row,SMILES,parasite growth [%]
1,"Cc1cc(C)cc(C(=O)OC2C[C@H]3CC[C@@H](C2)N3C)c1 (stereo partly drawn) [Tropanyl-3,5-dimethylbenzoate]",97.3 ± 3.6
2,c1ccc(C2CC2)c(OCC2=NCCN2)c1 [Cirazoline hydrochloride],91.7 ± 19
3,CCCN1CCO[C@@H]2c3cc(O)ccc3OC[C@H]21,96 ± 2.6
4,NCCc1c[nH]c2ccc(O)cc12 [Serotonin],106 ± 15
5,CCC[C@@H]1CC2=CC(=O)CC[C@]2(C)[C@H]2CC[C@@]3(C)[C@@H](CC[C@@]3(O)CCC(=O)O)[C@H]12,75.2 ± 19
6,C=CCN1CC[C@]23c4c5ccc(O)c4O[C@H]2/C(=N/NC(=O)c2ccccc2)CC[C@@]3(O)[C@H]1C5 [Naloxone benzoylhydrazone],108 ± 34
7,O=C(O)Cc1cccnc1C(=O)O [Homoquinolinic acid],85.7 ± 1.6
8,CC(=O)[C@H]1CC[C@H]2[C@@H]3CC[C@H]4C[C@](C)(O)CC[C@]4(C)[C@H]3CC[C@]12C [Ganaxolone],147 ± 17
9,CC(C)NCC(O)c1ccc(N)c(C#N)c1 (stereo not drawn) [Cimaterol],130 ± 2.8
10,N=C(N)NN [Aminoguanidine hydrochloride],124 ± 28
11,C#CCOC(=O)C1=CCCN(C)C1 [Arecaidine propargyl ester tosylate],137 ± 4.5
12,Cn1cc(C(=O)C(=O)N[C@H]2CN3CCC2CC3)c2ccccc21,96.5 ± 6.7
13,CCCCC/C=C\C/C=C\C/C=C\C/C=C\CCCC(=O)Nc1ccc(O)cc1,31.3 ± 14
14,COc1cc2c(cc1O)C(CCc1ccc(Cl)cc1)N(C)CC2 (stereo not drawn),58.7 ± 22
15,C=C(C)CN1CC[C@@]23c4c5ccc(O)c4O[C@H]2c2[nH]c4ccccc4c2C[C@]3(O)C1C5 [SDM25N hydrochloride],77.5 ± 21
16,CN1CCN(c2ccc3ccccc3n2)CC1 [N-Methylquipazine dimaleate],111 ± 14
17,S=C=Nc1cccc(C2(N3CCCCC3)CCCCC2)c1 [Metaphit],51.3 ± 6
18,COc1cc(N)c(Cl)cc1C(=O)NC1CN2CCC1CC2 (stereo not drawn) [Zacopride hydrochloride],142 ± 12
19,CCCN(C/C=C/I)C1CCc2ccc(O)cc2C1 (stereo not drawn) [7-Hydroxy-PIPAT maleate],181 ± 37

row,SMILES,parasite growth [%]
1,O=C(O)C1=CCCN(CCOC(c2ccc(C(F)(F)F)cc2)c2ccc(C(F)(F)F)cc2)C1 [CI 966 hydrochloride],137 ± 5.2
2,C[C@H](Cc1ccc(OCC(=O)O)cc1)NC[C@H](O)c1cccc(Cl)c1,90.6 ± 30
3,CCOC(=O)c1ncn2c1CN(C)C(=O)c1cc(N=[N+]=[N-])ccc1-2,60 ± 14
4,CCOC(=O)c1cncn1[C@H](C)c1ccccc1 [Etomidate],114 ± 17
5,O=C1NCN(c2ccccc2)C12CCN(CC1COc3ccccc3O1)CC2 (stereo not drawn) [Spiroxatrine],140.8 ± 0.7
6,CC(N)Cc1c[nH]c2ccc(O)cc12 (stereo not drawn) [α-Methyl-5-hydroxytryptamine maleate],144 ± 31
7,S=C(NC1CCCCC1)N1CCC(c2cnc[nH]2)CC1 [Thioperamide],124 ± 20
8,Cn1c2c(c3ccccc31)CCNCC2,118 ± 15
9,C=CCN1C[C@H](C)N([C@H](c2ccc(C(=O)N(CC)CC)cc2)c2cccc(OC)c2)C[C@H]1C,42.5 ± 3.7
10,Cc1nc(N)sc1CCN [Amthamine dihydrobromide],94 ± 4.8
11,C[C@H](N)Cn1ccc2cc(F)c(Cl)cc21 [Ro 60-0175 fumarate],115 ± 28
12,CCOc1cncc(/C=C/CCNC)c1 [TC 2559 difumarate],90.8 ± 7
13,C=CCN1C[C@H](C)N([C@H](c2ccc(C(=O)N(CC)CC)cc2)c2cccc(O)c2)C[C@H]1C,110 ± 22
14,Cc1onc(O)c1CC(N)C(=O)O (racemic) [(RS)-AMPA hydrobromide],121 ± 16
15,Oc1ccc2c3c1O[C@H]1c4[nH]c5ccccc5c4C[C@@]4(O)[C@@H](C2)N(CC2CC2)CC[C@]314 [Naltrindole hydrochloride],148 ± 35
16,N=C(NCc1ccc(Cl)cc1)SCCCc1c[nH]cn1 [Clobenpropit dihydrobromide],106 ± 11
17,COc1ccc(CNC(=O)/C=C/c2ccc3[nH]cc(CCN(C)C)c3c2)cc1,98.3 ± 31
18,"c1ccc(CC(c2ccccc2)N2CCCCC2)cc1 (racemic) [(±)-1-(1,2-Diphenylethyl)piperidine maleate]",124 ± 20
19,CCCCC1(C2CCCC2)Cc2cc(OCCCC(=O)O)c(Cl)c(Cl)c2C1=O (stereo not drawn),124 ± 5
